# Measured values reported in the antibiotic and cytotoxicity screens of Wong et al. (2023).
# Among all 39,000 compounds or so, about 3,300 (8.5%) were called active. The full list was thinned out, with actives kept by preference.
# System: HepG2
# Assay: cytotoxicity call (relative viability < 0.9)
# Settings: 10 µM
row,SMILES,cytotoxicity call
1,COc1cccc2c1C(=O)c1c(O)c3c(c(O)c1C2=O)C[C@@](O)(C(=O)CO)C[C@@H]3O[C@H]1C[C@H](N)[C@H](O)[C@H](C)O1,active
2,O=C(NCc1ccccc1)C1=C[C@H](c2ccc(Br)cc2)C[C@H](OCc2ccc(CO)cc2)O1,inactive
3,C[C@@H]1CCCCO[C@H](CN(C)C(=O)Nc2ccc(C(F)(F)F)cc2)[C@H](C)CN([C@@H](C)CO)C(=O)c2cc(NS(=O)(=O)c3cccs3)ccc2O1,inactive
4,C[C@H]1CCCCO[C@@H](CN(C)S(=O)(=O)c2ccccc2)[C@@H](C)CN([C@@H](C)CO)C(=O)c2cc(NC(=O)Nc3ccc(C(F)(F)F)cc3)ccc2O1,active
5,C[C@H](O)C#Cc1ccc2c(c1)O[C@@H](CN(C)C(=O)Nc1ccccc1)[C@@H](C)CN([C@@H](C)CO)S2(=O)=O,inactive
6,C[C@H](CO)N1C[C@H](C)[C@@H](CN(C)S(=O)(=O)c2ccc(Cl)cc2)OCCCC[C@H](C)Oc2ccc(NC(=O)c3ccncc3)cc2C1=O,inactive
7,COc1ccc(S(=O)(=O)Nc2ccc3c(c2)C(=O)N([C@@H](C)CO)C[C@@H](C)[C@@H](CN(C)CC2CC2)O3)cc1,inactive
8,Cl.Cl.NCCNCCNCCN,inactive
9,C[C@@H]1CN([C@H](C)CO)C(=O)c2cc(NC(=O)Cn3cnnn3)ccc2O[C@H]1CN(C)C(=O)NC1CCCCC1,inactive
10,COc1ccc(NC(=O)Nc2ccc3c(c2)[C@H]2C[C@H](CC(=O)N4CCN(C)CC4)O[C@H](CO)[C@H]2O3)cc1,inactive
11,C[C@H]1CCCCO[C@@H](CN(C)Cc2ccc(C(F)(F)F)cc2)[C@@H](C)CN([C@@H](C)CO)C(=O)c2cc(NC(=O)Nc3ccc(C(F)(F)F)cc3)ccc2O1,active
12,C[C@@H]1CCCCO[C@H](CN(C)C(=O)Nc2ccc(C(F)(F)F)cc2)[C@@H](C)CN([C@@H](C)CO)C(=O)c2cc(NC(=O)Cc3ccccc3)ccc2O1,inactive
13,O=C(CCCCCCC(=O)Nc1ccc([C@H]2O[C@H](CSc3nc(-c4ccccc4)c(-c4ccccc4)o3)C[C@H](c3ccc(NC(=O)CCCCCCC(=O)NO)cc3)O2)cc1)NO,inactive
14,NCC1OC(OC2C(N)CC(N)C(OC3OC(CO)C(O)C(N)C3O)C2O)C(N)CC1O (stereo unspecified),inactive
15,Cc1ccc(S(=O)(=O)N(C)C[C@@H]2OCCCC[C@@H](C)Oc3ccc(NC(=O)Nc4ccc(F)cc4)cc3C(=O)N([C@H](C)CO)C[C@@H]2C)cc1,inactive
16,COc1ccc(S(=O)(=O)N(C)C[C@H]2Oc3cc(-c4ccccc4OC)ccc3S(=O)(=O)N([C@H](C)CO)C[C@H]2C)cc1,active
17,C[C@@H]1CCCCO[C@H](CN(C)S(=O)(=O)c2ccccc2)[C@H](C)CN([C@@H](C)CO)C(=O)c2cc(NC(=O)C3CCCCC3)ccc2O1,inactive
18,C[C@@H]1CN([C@H](C)CO)C(=O)Cc2cc(NC(=O)Nc3ccc(C(F)(F)F)cc3)ccc2O[C@H]1CN(C)C(=O)NC1CCCCC1,inactive
19,C[C@H](CO)N1C[C@H](C)[C@@H](CN(C)CC2CC2)Oc2ccc(NC(=O)CCN3CCOCC3)cc2CC1=O,inactive
